# Test results published in PMC7862700, “An all-to-all approach to the identification of sequence-specific readers for epigenetic DNA modifications on cytosine”.
# Columns and labels:
# Assay in all cases: DAPPL (digital affinity profiling via proximity ligation, sequencing); 10 mM Tris-HCl pH 7.5, 50 mM NaCl, 1 mM DTT, 4% glycerol, room temperature, 30 min; GST-TFs on glutathione beads, 16-mer random dsDNA library, 0.1% formaldehyde crosslink after washing; high values mean tight binding
# Conditions in all cases: protein: recombinant; tags: N-terminal GST; dsDNA, one strand shown
# FLI1 = target: T1, FLI1 (Homo sapiens, UniProt Q01543 1-452)
# T1 sequence: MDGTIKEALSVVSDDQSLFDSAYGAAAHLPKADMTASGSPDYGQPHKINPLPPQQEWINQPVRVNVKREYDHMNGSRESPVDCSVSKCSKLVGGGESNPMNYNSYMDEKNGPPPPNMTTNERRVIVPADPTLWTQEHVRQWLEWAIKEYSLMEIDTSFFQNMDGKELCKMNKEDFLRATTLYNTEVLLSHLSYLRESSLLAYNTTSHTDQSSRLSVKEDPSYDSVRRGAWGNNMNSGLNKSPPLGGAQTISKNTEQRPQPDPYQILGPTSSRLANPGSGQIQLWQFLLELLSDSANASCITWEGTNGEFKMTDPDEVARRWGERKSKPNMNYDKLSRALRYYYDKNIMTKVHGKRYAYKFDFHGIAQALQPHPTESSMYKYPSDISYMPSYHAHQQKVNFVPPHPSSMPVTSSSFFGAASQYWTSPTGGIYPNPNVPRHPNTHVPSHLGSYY
# Method in brief: (§1)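 Human transcription factors carrying a GST fusion were produced in yeast, bound to glutathione beads, tagged with DNA barcodes and pooled together with a tag-only sample. Each pool was held with 200 nmole of a random double-stranded 16-mer DNA library in Tris/NaCl/DTT/glycerol buffer for 30 min at room temperature, then washed, crosslinked in 0.1% formaldehyde, proximity-ligated with BsaI/T4 ligase (1 h, 37 °C), PCR-amplified and sequenced on an Illumina NextSeq500. Binding signal is the read frequency of each hexamer for a given factor divided by its frequency in the tag-only sample.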
# ELK1 = target: T2, ELK1 (Homo sapiens, UniProt P19419 1-428)
# T2 sequence: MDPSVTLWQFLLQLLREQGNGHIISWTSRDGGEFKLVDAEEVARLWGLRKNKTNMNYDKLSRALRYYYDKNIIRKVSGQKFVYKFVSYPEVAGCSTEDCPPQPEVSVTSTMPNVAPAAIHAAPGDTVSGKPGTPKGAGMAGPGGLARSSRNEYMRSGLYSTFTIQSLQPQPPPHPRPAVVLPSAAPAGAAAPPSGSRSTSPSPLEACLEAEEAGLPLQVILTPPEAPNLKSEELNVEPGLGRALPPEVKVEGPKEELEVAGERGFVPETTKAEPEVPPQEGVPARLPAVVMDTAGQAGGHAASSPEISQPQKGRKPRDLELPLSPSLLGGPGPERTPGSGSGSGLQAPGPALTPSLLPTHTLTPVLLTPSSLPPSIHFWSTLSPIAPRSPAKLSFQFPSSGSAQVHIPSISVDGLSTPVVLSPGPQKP
# Method in brief: as §1
# GABPA = target: T3, GABPA (Homo sapiens, UniProt Q06546 1-454)
# T3 sequence: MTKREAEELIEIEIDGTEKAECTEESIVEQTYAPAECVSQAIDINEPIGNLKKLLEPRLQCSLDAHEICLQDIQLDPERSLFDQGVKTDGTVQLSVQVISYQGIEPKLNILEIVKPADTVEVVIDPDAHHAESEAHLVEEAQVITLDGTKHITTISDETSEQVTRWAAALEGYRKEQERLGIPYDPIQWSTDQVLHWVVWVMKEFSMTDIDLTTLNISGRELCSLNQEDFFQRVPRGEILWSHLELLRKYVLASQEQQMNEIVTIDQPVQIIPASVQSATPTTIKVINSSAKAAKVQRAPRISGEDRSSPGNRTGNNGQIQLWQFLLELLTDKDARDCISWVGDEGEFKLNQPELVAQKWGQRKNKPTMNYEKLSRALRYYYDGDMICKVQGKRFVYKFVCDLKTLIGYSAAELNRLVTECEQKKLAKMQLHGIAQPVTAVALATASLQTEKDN
# Method in brief: as §1
# ELF1 = ELF1 (Homo sapiens, UniProt P32519 1-619)
# Chain of ELF1 (P32519 whole entry): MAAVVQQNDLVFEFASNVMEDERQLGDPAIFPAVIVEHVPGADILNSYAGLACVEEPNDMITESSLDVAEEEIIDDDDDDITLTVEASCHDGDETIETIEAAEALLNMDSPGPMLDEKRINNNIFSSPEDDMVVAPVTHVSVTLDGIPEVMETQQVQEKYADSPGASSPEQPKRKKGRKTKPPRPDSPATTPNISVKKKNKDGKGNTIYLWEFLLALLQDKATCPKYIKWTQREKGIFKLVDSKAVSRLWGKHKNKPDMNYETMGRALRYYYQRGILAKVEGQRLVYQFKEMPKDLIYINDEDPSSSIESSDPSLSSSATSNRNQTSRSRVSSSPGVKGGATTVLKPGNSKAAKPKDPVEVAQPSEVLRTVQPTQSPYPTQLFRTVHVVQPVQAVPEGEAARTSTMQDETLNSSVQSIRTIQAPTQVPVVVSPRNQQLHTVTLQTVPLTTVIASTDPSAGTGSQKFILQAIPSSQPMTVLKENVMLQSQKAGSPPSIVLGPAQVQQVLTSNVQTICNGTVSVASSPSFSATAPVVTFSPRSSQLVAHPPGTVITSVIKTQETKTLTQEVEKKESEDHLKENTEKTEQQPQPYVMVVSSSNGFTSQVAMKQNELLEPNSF
# Method in brief: as §1
# EHF = target: T4, EHF (Homo sapiens, UniProt Q9NZC4 1-300)
# T4 sequence: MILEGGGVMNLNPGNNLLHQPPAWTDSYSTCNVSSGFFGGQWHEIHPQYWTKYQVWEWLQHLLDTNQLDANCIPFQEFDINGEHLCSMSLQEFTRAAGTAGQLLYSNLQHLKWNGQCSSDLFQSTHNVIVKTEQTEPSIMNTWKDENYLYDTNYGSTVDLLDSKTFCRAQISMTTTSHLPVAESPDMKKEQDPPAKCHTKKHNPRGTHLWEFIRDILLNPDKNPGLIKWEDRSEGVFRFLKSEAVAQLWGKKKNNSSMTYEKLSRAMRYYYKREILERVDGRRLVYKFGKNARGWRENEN
# Method in brief: as §1
# SPI1 = SPI1 (Homo sapiens, UniProt P17947 1-270)
# Method in brief: as §1
# ELK3 = target: T5, ELK3 (Homo sapiens, UniProt P41970 1-407)
# T5 sequence: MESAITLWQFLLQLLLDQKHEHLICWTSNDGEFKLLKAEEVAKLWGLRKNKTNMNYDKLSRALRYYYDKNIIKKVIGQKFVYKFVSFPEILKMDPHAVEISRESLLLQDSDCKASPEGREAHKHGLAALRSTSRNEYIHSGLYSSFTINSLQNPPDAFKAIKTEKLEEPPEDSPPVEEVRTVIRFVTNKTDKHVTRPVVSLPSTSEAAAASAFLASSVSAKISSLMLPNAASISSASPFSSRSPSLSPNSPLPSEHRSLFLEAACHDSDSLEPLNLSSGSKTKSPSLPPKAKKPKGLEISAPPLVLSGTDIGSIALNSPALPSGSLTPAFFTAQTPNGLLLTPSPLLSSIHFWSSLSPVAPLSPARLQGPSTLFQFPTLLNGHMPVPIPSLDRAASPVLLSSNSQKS
# Method in brief: as §1
# FEV = target: T6, FEV (Homo sapiens, UniProt Q99581 1-238)
# T6 sequence: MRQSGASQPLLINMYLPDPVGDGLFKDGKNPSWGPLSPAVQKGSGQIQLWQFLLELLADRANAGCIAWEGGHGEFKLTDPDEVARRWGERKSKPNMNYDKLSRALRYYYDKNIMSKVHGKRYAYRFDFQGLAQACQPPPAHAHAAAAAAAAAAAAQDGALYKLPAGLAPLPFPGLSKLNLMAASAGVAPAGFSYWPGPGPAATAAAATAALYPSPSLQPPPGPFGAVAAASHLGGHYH
# Method in brief: as §1
# ETV5 = ETV5 (Homo sapiens, UniProt P41161 1-510)
# Chain of ETV5 (P41161 whole entry): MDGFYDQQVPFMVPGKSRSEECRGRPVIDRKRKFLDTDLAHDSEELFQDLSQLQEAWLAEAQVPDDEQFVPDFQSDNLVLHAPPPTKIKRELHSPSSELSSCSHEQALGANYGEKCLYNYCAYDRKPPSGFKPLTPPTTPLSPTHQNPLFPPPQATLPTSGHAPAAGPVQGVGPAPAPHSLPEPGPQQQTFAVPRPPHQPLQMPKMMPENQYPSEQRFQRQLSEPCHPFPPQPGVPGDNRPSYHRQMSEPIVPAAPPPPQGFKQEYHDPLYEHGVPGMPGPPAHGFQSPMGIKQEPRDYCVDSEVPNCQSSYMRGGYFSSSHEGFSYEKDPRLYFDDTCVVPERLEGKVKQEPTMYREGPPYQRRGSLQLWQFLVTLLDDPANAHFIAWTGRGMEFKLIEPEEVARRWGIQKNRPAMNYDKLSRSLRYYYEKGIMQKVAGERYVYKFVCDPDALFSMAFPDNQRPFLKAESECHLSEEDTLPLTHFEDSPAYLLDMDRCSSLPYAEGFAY
# Method in brief: as §1
# SPIC = target: T7, SPIC (Homo sapiens, UniProt Q8N5J4 1-248)
# T7 sequence: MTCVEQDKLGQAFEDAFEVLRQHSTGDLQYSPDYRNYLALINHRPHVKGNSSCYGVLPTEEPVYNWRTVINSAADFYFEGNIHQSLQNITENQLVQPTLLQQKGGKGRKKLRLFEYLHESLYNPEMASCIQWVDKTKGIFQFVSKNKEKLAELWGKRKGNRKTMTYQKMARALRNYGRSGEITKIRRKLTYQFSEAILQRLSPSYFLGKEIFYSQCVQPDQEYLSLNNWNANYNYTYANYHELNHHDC
# Method in brief: as §1
# ETV1 = ETV1 (Homo sapiens, UniProt P50549 1-477)
# Chain of ETV1 (P50549 whole entry): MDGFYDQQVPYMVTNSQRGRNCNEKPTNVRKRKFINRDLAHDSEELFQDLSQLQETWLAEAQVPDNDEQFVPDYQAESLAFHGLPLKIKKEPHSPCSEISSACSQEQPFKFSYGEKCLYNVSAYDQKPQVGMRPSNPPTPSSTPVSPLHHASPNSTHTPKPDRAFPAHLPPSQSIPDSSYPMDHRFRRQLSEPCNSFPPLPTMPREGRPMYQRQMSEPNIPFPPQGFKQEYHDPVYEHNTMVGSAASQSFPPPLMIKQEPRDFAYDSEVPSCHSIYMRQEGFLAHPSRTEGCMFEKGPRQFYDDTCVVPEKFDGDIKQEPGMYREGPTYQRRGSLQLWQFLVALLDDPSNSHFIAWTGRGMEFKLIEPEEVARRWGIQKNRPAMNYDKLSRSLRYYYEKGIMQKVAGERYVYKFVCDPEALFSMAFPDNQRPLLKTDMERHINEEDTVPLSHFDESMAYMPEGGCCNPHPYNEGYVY
# Method in brief: as §1
# ETV3L = target: T8, ETV3L (Homo sapiens, UniProt Q6ZN32 1-361)
# T8 sequence: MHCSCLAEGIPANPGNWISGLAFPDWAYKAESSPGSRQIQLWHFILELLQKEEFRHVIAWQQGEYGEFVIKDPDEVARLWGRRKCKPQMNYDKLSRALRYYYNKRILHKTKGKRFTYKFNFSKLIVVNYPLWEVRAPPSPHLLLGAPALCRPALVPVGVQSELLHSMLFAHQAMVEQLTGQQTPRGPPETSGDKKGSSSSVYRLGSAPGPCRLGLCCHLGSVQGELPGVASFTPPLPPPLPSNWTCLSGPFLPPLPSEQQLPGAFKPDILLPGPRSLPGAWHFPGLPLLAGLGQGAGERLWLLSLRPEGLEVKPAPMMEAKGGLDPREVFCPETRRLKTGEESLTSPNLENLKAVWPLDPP
# Method in brief: as §1
# SPDEF = target: T9, SPDEF (Homo sapiens, UniProt O95238 1-335)
# T9 sequence: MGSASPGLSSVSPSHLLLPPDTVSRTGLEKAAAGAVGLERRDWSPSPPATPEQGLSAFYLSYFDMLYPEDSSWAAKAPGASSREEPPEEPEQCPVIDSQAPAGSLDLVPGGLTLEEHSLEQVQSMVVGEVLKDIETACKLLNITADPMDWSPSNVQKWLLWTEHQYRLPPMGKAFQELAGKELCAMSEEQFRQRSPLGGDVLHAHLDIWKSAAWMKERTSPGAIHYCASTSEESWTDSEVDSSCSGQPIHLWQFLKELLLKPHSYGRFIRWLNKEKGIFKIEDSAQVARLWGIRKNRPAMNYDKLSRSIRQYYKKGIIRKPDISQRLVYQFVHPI
# Method in brief: as §1
# ETV3 = target: T10, ETV3 (Homo sapiens, UniProt P41162-2 1-143)
# T10 sequence: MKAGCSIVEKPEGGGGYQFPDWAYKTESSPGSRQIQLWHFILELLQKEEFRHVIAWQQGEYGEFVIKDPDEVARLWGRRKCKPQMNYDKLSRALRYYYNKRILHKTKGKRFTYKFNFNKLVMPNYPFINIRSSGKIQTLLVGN
# Method in brief: as §1
# ETV6 = ETV6 (Homo sapiens, UniProt P41212 1-452)
# Chain of ETV6 (P41212 whole entry): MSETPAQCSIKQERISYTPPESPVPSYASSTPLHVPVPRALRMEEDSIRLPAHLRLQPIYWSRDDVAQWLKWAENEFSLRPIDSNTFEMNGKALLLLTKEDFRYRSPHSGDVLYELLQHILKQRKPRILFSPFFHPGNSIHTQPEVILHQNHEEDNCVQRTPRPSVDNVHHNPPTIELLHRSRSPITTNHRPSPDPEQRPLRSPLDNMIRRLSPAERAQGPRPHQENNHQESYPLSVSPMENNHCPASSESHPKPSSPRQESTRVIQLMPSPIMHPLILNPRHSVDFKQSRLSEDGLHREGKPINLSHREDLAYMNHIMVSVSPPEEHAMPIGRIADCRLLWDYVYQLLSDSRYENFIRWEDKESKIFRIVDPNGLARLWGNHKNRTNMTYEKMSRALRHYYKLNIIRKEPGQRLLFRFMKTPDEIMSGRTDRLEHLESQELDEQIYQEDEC
# Method in brief: as §1
# SPIB = SPIB (Homo sapiens, UniProt Q01892 1-262)
# Chain of SPIB (Q01892 whole entry): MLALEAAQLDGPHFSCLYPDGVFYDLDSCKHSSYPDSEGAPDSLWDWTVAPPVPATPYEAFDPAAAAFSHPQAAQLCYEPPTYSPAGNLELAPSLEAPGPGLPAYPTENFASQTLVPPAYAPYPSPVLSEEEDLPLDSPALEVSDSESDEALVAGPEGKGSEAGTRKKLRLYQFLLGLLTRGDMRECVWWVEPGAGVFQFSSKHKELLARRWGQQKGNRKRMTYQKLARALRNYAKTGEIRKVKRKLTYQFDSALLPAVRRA
# Method in brief: as §1
Sequence,binding signal (FLI1),binding signal (ELK1),binding signal (GABPA),binding signal (ELF1),binding signal (EHF),binding signal (SPI1),binding signal (ELK3),binding signal (FEV),binding signal (ETV5),binding signal (SPIC),binding signal (ETV1),binding signal (ETV3L),binding signal (SPDEF),binding signal (ETV3),binding signal (ETV6),binding signal (SPIB)
ACTGTA,"1 fold enrichment (6-mer frequency, TF over GST control)","1.09 fold enrichment (6-mer frequency, TF over GST control)","1.03 fold enrichment (6-mer frequency, TF over GST control)","1.08 fold enrichment (6-mer frequency, TF over GST control)","1.11 fold enrichment (6-mer frequency, TF over GST control)","1.09 fold enrichment (6-mer frequency, TF over GST control)","1.04 fold enrichment (6-mer frequency, TF over GST control)","1 fold enrichment (6-mer frequency, TF over GST control)","1.08 fold enrichment (6-mer frequency, TF over GST control)","1.24 fold enrichment (6-mer frequency, TF over GST control)","1.02 fold enrichment (6-mer frequency, TF over GST control)","1.01 fold enrichment (6-mer frequency, TF over GST control)","1.02 fold enrichment (6-mer frequency, TF over GST control)","1 fold enrichment (6-mer frequency, TF over GST control)","1.03 fold enrichment (6-mer frequency, TF over GST control)",
GGTATG,"1.01 fold enrichment (6-mer frequency, TF over GST control)","1.03 fold enrichment (6-mer frequency, TF over GST control)",,"1.01 fold enrichment (6-mer frequency, TF over GST control)",,,,,"1.01 fold enrichment (6-mer frequency, TF over GST control)","1.22 fold enrichment (6-mer frequency, TF over GST control)",,,"1.02 fold enrichment (6-mer frequency, TF over GST control)","1.02 fold enrichment (6-mer frequency, TF over GST control)",,"1.02 fold enrichment (6-mer frequency, TF over GST control)"
